Activity calls are given as the source filed them. Calls follow the shape of the full dose curve. *1 amine or outer side, *2 acyl side, *3 side chain or, on linkers, in order; H or OH if unused. Where a SMILES comes first, the peptide text is derived from it. Bridges are numbered along the chain shown (N, C = ends). Roman numbers before positions name the chains, in order. [ ]: non-standard residue; d: D form. Actinocin(9to1) = Cc1c2oc3c(C)ccc(C(=O)[*:1])c3nc-2c(C(=O)[*:2])c(N)c1=O; NMeV = CN[CH](C(=O)O)C(C)C; Sar = CNCC(=O)O
test: qHTS profiling of Chloroquine Analogs as inhibitors of Plasmodium falciparum (HB3) proliferation; conditions: P. falciparum HB3 proliferation; series mostly up to 28.7 µM; activity change, negative = inhibition: at the top concentration
Text: Plasmodium falciparum is a virulent malarial parasite that kills 1-2 million people worldwide each year. Transmitted by mosquitoes, the sporozoite form of the parasite enters the blood stream to infect hepatocytes, where they become merozoites that infect red blood cells (erythrocytes). Within erythrocytes, merozoites begin a […] cycle of growth and division, after which the parasite is released to infect new red blood cells. Gametocytes, which form within erythrocytes as well, circulate in the bloodstream and are ingested by the mosquito, thereby completing the life cycle. To profile malarial isolates for differential chemical responses and to identify inhibitors of malarial growth, an assay that measures P. falciparum growth and replication within erythrocytes was employed. This assay uses a DNA binding fluorescent dye (SYBR Green) to detect parasite DNA following cell lysis. Because mature erythrocytes lack DNA, only Plasmodium-derived DNA is detected.
The SYBR Green viability assay was adapted from a method described previously (Plouffe et al., 2008). For screening 3 ul culture medium was dispensed into 1536 well black clear bottom plates (Aurora Biotechnologies) using a Multidrop Combi (Thermo Fisher Scientific Inc.), 23 nL compounds in DMSO were added by a pin tool (Kalypsys), and 5 ul of erythrocytes infected with P. falciparum (0.3% parasitemia, 2.5% hematocrit final concentration) were added. The plates were incubated at 37 C in a humidified incubator in 5% CO2 for 72 h, and 2 ul lysis buffer (20 mM Tris HCl, 10 mM EDTA, 0.16% saponin, 1.6% triton X, 10X SYBR Green I supplied as 10,000X […] by Invitrogen) was added to each well. The plates were mixed for 25 sec with gentle shaking and incubated overnight at room temperature in the dark. The following morning, fluorescence intensity at 485(14) nm excitation and 535(25) nm emission wavelengths was measured on an EnVision (Perkin Elmer) plate reader. Plate reads were normalized relative to the control inhibitor (0.29 uM artemisinin) and vehicle (DMSO) wells present on each plate and then corrected by an algorithm using vehicle-only control plates at the beginning and end of the compound plate stack.

| SMILES | Potency | activity change, negative = inhibition |
| --- | --- | --- |
| CCN(CC)CCOc1ccc2c(=O)c3ccc(Cl)cc3n(CCN(CC)CC)c2c1 | 530 nM (active) |  |
| CCc1ccc(OCc2ccccc2C(=O)Nc2ccc3nc(C)cc(N)c3c2)cc1 | 1190 nM (active) |  |
| C[C@@H]1[C@@H](CC(C[C@H]2O[C@@H]3O[C@]4(C)CC[C@@H]5[C@H](C)CC[C@@H]([C@H]2C)[C@@]35OO4)C(=O)NCc2ccc(F)cc2)O[C@@H]2O[C@]3(C)CC[C@H]4[C@H](C)CC[C@@H]1[C@@]24OO3 (stereo not given in full) |  | -102% (inactive) |
| COc1cc(C=CC(=O)CC(=O)C=Cc2ccc(O)c(OC)c2)ccc1O |  | 169% (inactive) |
| C[C@@H]1CCC2[C@@H](C)[C@@H](O)O[C@@H]3O[C@@]4(C)CC[C@@H]1[C@@]23OO4 (stereo not given in full) |  | -100% (inactive) |
| C[C@H]1Cc2c([nH]c3cc(Cl)c(F)cc23)[C@@]2(N1)C(=O)Nc1ccc(Cl)cc12 |  | -102% (inactive) |
| C[C@@H]1CC[C@H]2[C@@H](C)C(=O)O[C@@H]3OC4(C)CC[C@@H]1C32OO4 (stereo not given in full) |  | -99.5% [at 57.5 µM] (inactive) |
| CCCCN(CCCC)CCC(O)c1cc2c(Cl)cc(Cl)cc2c2cc(C(F)(F)F)ccc12 (stereo not given) | 5.1 nM (active) |  |
| CCCC[C@@H]1C[C@@H](C(=O)NC([C@H](C)Cl)[C@H]2O[C@H](S)[C@H](O)[C@@H](O)[C@@H]2O)N(C)C1 (stereo not given in full) | 33.5 nM (active) |  |
| CC(=O)N(O)CCCP(=O)(O)O | 266 nM (active) |  |
| C[C@H]1c2cccc(O)c2C(O)=C2C(=O)[C@]3(O)C(O)=C(C(N)=O)C(=O)[C@@H](N(C)C)[C@@H]3[C@@H](O)[C@@H]21 | 8410 nM (active) |  |
| Cc1c2oc3c(C)ccc(C(=O)NC4C(=O)NC(C(C)C)C(=O)N5CCCC5C(=O)N(C)CC(=O)N(C)C(C(C)C)C(=O)OC4C)c3nc-2c(C(=O)NC2C(=O)NC(C(C)C)C(=O)N3CCCC3C(=O)N(C)CC(=O)N(C)C(C(C)C)C(=O)OC2C)c(N)c1=O (stereo not given) (I: TVP[Sar][NMeV] / II: TVP[Sar][NMeV]; ester I:1-I:C, II:1-II:C; linker I:N-II:N via Actinocin(9to1); configuration not given here) |  | -100% (inactive) |
| CN1CC[C@H](CN2c3ccccc3Sc3ccccc32)C1 | 10600 nM (active) |  |
| CN([C@@H](Cc1ccc(OS(=O)(=O)c2cccc3cnccc23)cc1)C(=O)N1CCN(c2ccccc2)CC1)S(=O)(=O)c1cccc2cnccc12 |  | -101% (inactive) |
| CCc1nc(N)nc(N)c1-c1ccc(Cl)cc1 |  | -100% (inactive) |
| OB1OCc2cc(F)ccc21 |  | 151% (inactive) |
| C=CCON=C(C[C@H]1O[C@@H]2O[C@]3(C)CC[C@@H]4[C@H](C)CC[C@@H]([C@H]1C)[C@@]24OO3)[C@H]1O[C@@H]2O[C@]3(C)CC[C@H]4[C@H](C)CC[C@@H]([C@@H]1C)[C@@]24OO3 |  | -101% (inactive) |
| CCOc1ccccc1O[C@H](c1ccccc1)[C@H]1CNCCO1 |  | 154% (inactive) |
| COc1cc(NC(C)CCCN)c2ncccc2c1 (stereo not given) | 804 nM (active) |  |
| C[C@H]1[C@@H](CCC(=O)Nc2ccc(F)cc2)O[C@@H]2O[C@]3(C)CC[C@@H]4[C@H](C)CC[C@@H]1[C@@]24OO3 | 6.7 nM (active) |  |

| SMILES | Potency | activity change, negative = inhibition |
| --- | --- | --- |
| CSc1cccc(NC(=O)CC[C@H]2O[C@@H]3O[C@]4(C)CC[C@H]5[C@H](C)CC[C@@H]([C@@H]2C)[C@@]35OO4)c1 | 18.8 nM (active) |  |
| O=C1C(=O)c2ccccc2C(O)=C1C1CCC(c2ccc(Cl)cc2)CC1 (stereo not given) | 0.5 nM (active) |  |
| CC[C@@H](C)[C@H]1O[C@]2(CC[C@H]1C)C[C@@H]1C[C@@H](CC=C(C)[C@@H](O[C@H]3C[C@H](OC)[C@@H](O[C@H]4C[C@H](OC)[C@@H](O)[C@H](C)O4)[C@H](C)O3)[C@@H](C)C=CC=C3CO[C@@H]4[C@H](O)C(C)=C[C@@H](C(=O)O1)[C@]34O)O2 |  | -102% (inactive) |
| Cc1cccc(C)c1NC(=O)C(C)N (stereo not given) |  | 140% [at 14.2 µM] (inactive) |
| COC(=O)C1C2CC3c4[nH]c5cc(OC)ccc5c4CCN3CC2CC(OC(=O)c2cc(OC)c(OC)c(OC)c2)C1OC (stereo not given) |  | 188% [at 57.5 µM] (inactive) |
| CCOc1ccc(F)cc1C1(O)C(N)=Nc2ccc(Cl)cc21 (stereo not given) |  | 136% (inactive) |
| Cc1nc2c(C#N)cccc2n1-c1ccc(C(=O)NC2CC2)s1 | 23.7 nM (active) |  |
| O=CN(O)CCCP(=O)(O)O | 473 nM (active) |  |
| C[C@H]1[C@@H](OC(=O)CCC(=O)O)O[C@@H]2OC3(C)CC[C@H]4[C@H](C)CC[C@@H]1[C@@]24OO3 | 3 nM (active) |  |
| CCN(CC)CCOCCOC(=O)C(CC)(CC)c1ccccc1 |  | -29.4% (inactive) |
| C[N+]1(C)CCC(=C(c2ccccc2)c2ccccc2)CC1 |  | -94.4% [at 14.2 µM] (inactive) |
| CCCC(=O)O[C@]1(C(=O)CCl)[C@H](C)C[C@@H]2[C@H]3CCC4=CC(=O)C=C[C@]4(C)[C@@]3(F)C(=O)C[C@@]21C |  | 133% (inactive) |
| CC(C)N=C(N)N=C(N)Nc1ccc(Cl)cc1 | 29.8 nM (active) |  |
| Cc1cccc(C)c1OCC(N)C(C)C (stereo not given) | 18800 nM (active) |  |
| C/C(=C\c1csc(C)n1)[C@@H]1C[C@@H]2O[C@]2(C)CCC[C@H](C)[C@H](O)[C@@H](C)C(=O)C(C)(C)[C@@H](O)CC(=O)O1 |  | -97.6% (inactive) |
| C[C@H](N)CN1CCc2ccc(Br)cc21 | 1500 nM (active) |  |
| CC[C@H]1OC(=O)[C@H](C)[C@@H](O[C@H]2C[C@@](C)(OC)[C@@H](O)[C@H](C)O2)[C@H](C)[C@@H](O[C@@H]2O[C@H](C)C[C@H](N(C)C)[C@@H]2O)[C@](C)(O)C[C@@H](C)CN(C)[C@H](C)[C@@H](O)[C@]1(C)O | 9430 nM (active) |  |
| CC(=O)O[C@@]12CO[C@@H]1C[C@H](O)[C@@]1(C)C(=O)[C@H](O)C3=C(C)[C@@H](OC(=O)[C@H](O)[C@@H](NC(=O)OC(C)(C)C)c4ccccc4)C[C@@](O)([C@@H](OC(=O)c4ccccc4)[C@H]21)C3(C)C | 9.4 nM (active) |  |
| Cc1cccc(C)c1OCC(=O)N[C@@H](Cc1ccccc1)[C@@H](O)C[C@H](Cc1ccccc1)NC(=O)[C@H](C(C)C)N1CCCNC1=O |  | 141% (inactive) |
| CNCCCCOc1ccccc1Cc1ccccc1 |  | -79% (inactive) |

Reference: PubChem BioAssay AID743327 (National Center for Advancing Translational Sciences (NCATS), 2014)
